Potency and affinity values are given separately. Activity calls are given as the source filed them.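 How the source made its calls: active means signal-lowering compounds whose fitted half-maximal concentration is at or below twice the top tested dose in every run; inconclusive means runs disagree, flat 30 to 70% inhibition, or poor curve fit; inactive means the rest.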

The target in the assay is Protein S100-A4 (Homo sapiens) (UniProt P26447). Kind of assay: S100A4-myosin IIA binding inhibitor potency, dose response, biochemical, fluorescence polarization, cherry-picked hits (AID 687001). Conditions: FP, S100A4/TAMRA-myosin IIA peptide binding; series mostly up to 11 µM. Background: Polarisation of emitted light reports the rotation of a fluorescent probe.
Protein S100-A4 (Homo sapiens), sequence (P26447 whole entry, looked up): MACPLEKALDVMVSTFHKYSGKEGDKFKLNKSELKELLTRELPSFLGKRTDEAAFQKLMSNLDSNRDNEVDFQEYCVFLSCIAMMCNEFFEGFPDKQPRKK
Regarding `CN(C)CC(=O)N[C@H]1CC[C@@H](CC(=O)NCc2ccc(Cl)cc2)O[C@@H]1CO`, the outcome was inactive.

On to `C[C@H]1CCCCO[C@H](CN(C)C(=O)Nc2ccc(C(F)(F)F)cc2)[C@@H](C)CN([C@@H](C)CO)C(=O)c2cc(NS(=O)(=O)c3ccccc3)ccc2O1`, for which the call was inactive.

Take `COc1cc(S(=O)(=O)N2CCOCC2)cc(C(=O)c2nccn2C)c1OC`: the outcome was inactive. With `O=C(Nc1ccc(F)cc1)N1CCCCN2[C@H](CO)[C@H](c3ccc(C#Cc4ccccn4)cc3)[C@H]2C1` the entry was “inactive”. With `C[C@@H]1ON(C)[C@H]2C[C@H]3c4[nH]c5ccccc5c4CCN3C(=O)[C@@H]12` the entry was “inactive”; with `COc1ccc(C(C)(O)c2nc(-c3cccs3)cs2)cc1` (stereo unspecified), “inactive”; with `CC(C)n1nnnc1C1c2ccccc2C(=O)N1Cc1cccc(F)c1` (stereo unspecified), “inactive”.

For the compound `CCC(=O)Nc1ccc2c(c1)OC[C@H](C)N(Cc1ccccc1C(=O)O)C[C@H](C)[C@@H](OC)CN(C)C2=O`, the outcome was inactive. Next, `CC[C@]12c3[nH]c4ccc(Cl)cc4c3CCN1C(=O)[C@@H](CC(=O)NCCCn1ccnc1)C[C@@H]2C(=O)N1CCN(C(=O)c2ccco2)CC1`: “inactive”; `COc1ccccc1[C@H]1C(c2ccc(F)cc2)=NN(c2ccccc2)[C@@H]1CO`: “inactive”.

In the case of `COc1ccc(-c2cc(C(=O)NCc3ccco3)c3ccccc3n2)c(OC)c1`, the call was inactive. Consider `COc1ccc(-c2coc(CCC(=O)N3CCN(c4cc(C)ccc4C)CC3)n2)cc1`, for which the compound was called inactive. With `COc1ccc(S(=O)(=O)NCC2CCCN(Cc3cccc(C(C)=O)c3)C2)cc1` (stereo unspecified) the entry was “inactive”; with `CCCC(=O)Nc1ccc2c(c1)OC[C@@H](C)N(C(=O)c1cnccn1)C[C@@H](C)[C@H](OC)CN(C)C2=O`, “inactive”. Next, `Cc1cnc(C(=O)OCC(=O)c2ccccc2)cn1`: “inactive”; `CCCNC(=O)[C@@H]1[C@@H](CO)[C@@H]2Cn3c(cccc3=O)[C@@H]2N1C(=O)C1CCC1`: “inactive”. With `COc1ccc(NC(=O)N(C)C[C@H]2Oc3ccc(N(C)C)cc3C(=O)N([C@@H](C)CO)C[C@@H]2C)cc1` the entry was “inactive”; with `COc1ccc(NC(=O)Nc2cccc3c2O[C@H](CN(C)Cc2ccc4c(c2)OCO4)[C@@H](C)CN([C@@H](C)CO)C3=O)cc1`, “inactive”; with `COc1ccc(C(=O)O)cc1S(=O)(=O)Nc1ccccc1-c1ccccc1`, “inactive”.

`O=C(NC1CCCCC1)[C@H]1[C@H](CO)[C@H]2Cn3c(cccc3=O)[C@H]2N1C(=O)CC1CC1`: the compound was called inactive. With `COCC(=O)N1CC2(CCN(Cc3ccccc3Cl)CC2)c2c([nH]c3cc(OC)ccc23)[C@H]1CO` the entry was “inactive”; with `COc1ccc(C#Cc2ccc([C@H]3[C@H]4CN(C(=O)Nc5ccccc5)CCCCN4[C@H]3CO)cc2)cc1`, “inactive”.

Consider `CC1Cc2ccccc2N1NC(=O)c1ccc(Cl)c(S(N)(=O)=O)c1` (stereo unspecified), for which the call was inactive.

As for `CNC[C@@H]1OCCCC[C@H](C)Oc2ccc(NS(C)(=O)=O)cc2C(=O)N([C@@H](C)CO)C[C@@H]1C`, the compound was classed as inactive. Next, `O=C(C[C@@H]1CC[C@H]2[C@@H](COC[C@@H](O)CN2CC2CCCCC2)O1)NCc1ccc(F)cc1`: “inactive”. `O=C(CN1C(=O)/C(=C/c2ccccc2Cl)SC1=S)NC1C=CS(=O)(=O)C1` (stereo unspecified): the outcome was inactive.

In the case of `COc1cccc(C2c3[nH]c4ccccc4c3C[C@H]3C(=O)N(C)CC(=O)N23)c1` (stereo partly specified), the call was inactive. Next, `Cc1cc(C(=O)NC2CCCN(Cc3ccc(Cl)cc3)C2)n(C)n1` (stereo unspecified): “inactive”. With `C[C@H](NC(=O)C[C@H]1C[C@@H]2c3cc(NC(=O)CN(C)C)ccc3O[C@@H]2[C@H](CO)O1)c1ccccc1`, the result was inactive. With `Cc1cnc(CN(C)C(=O)C2CCC(=O)N(CCc3ccccc3)C2)[nH]1` (stereo unspecified) the entry was “inactive”; with `CS(=O)(=O)Nc1cccc(C2=NN(C(=O)c3ccc(F)cc3)C(c3cccs3)C2)c1` (stereo unspecified), “inactive”. With `CCC(=O)N1CC(=O)N2[C@H](CO)[C@H](c3ccc(C#CC4CCCC4)cc3)[C@H]2C1` the entry was “inactive”.

As for `C[C@@H]1CN([C@H](C)CO)C(=O)CCCn2cc(nn2)CO[C@H]1CN(C)S(C)(=O)=O`, the compound was classed as inactive. Next, `CC=Cc1ccc2n(c1=O)C[C@@H]1[C@@H](CO)[C@H](C(=O)NCc3ccc4c(c3)OCO4)[C@H]2N1C(C)=O` (mixture of isomers): “inactive”; `O=C1NC[C@H](c2ccccc2)OC(=O)[C@H](Cc2ccc(F)cc2)C/C=C\C[C@H]1CC(=O)N(CCO)Cc1ccccc1`: “inactive”; `CO[C@H]1CC[C@H]2CCN(C)C(=O)[C@@H](C)[C@H](OC)CN(C)C(=O)c3cc(C#N)ccc3OC[C@H]1O2`: “inactive”.
